Measurements published in PubChem BioAssay (EPA / NIEHS).
The source made the active and inactive calls. Rule for the calls: active = hit-call score of the fitted dose curve at least 0.9, where 1 is the maximum; inconclusive = response in the unintended direction; inactive = score below 0.9.

test: Tanguay_ZF_120hpf_MORT_legacy: (Legacy) Oregon State University Tanguay Lab 120 Hour Post-fertilization zebrafish Assay for Mortality (AID 2283633)
Method: Tanguay_ZF_120hpf_legacy is a whole embryo, multiplexed endpoint assay using zebrafish larvae exposed for 120 hours post fertilization on a 96-well plate.Tanguay_ZF_120hpf_MORT_legacy is one of one assay component(s) measured or calculated from the Tanguay_ZF_120hpf_legacy assay. It is designed to make measurements of embryonic mortality as detected with brightfield microscopy of developing zebrafish embryos.Data from the assay component Tanguay_ZF_120hpf_MORT_legacy was analyzed into 1 assay endpoints. This assay endpoint, Tanguay_ZF_120hpf_MORT_legacy, was analyzed in the positive analysis fitting direction relative to DMSO as the negative control and baseline of activity. Using a type of viability reporter, gain-of-signal activity can be used to understand changes in developmentals as they relate to the whole embryo. To generalize the intended target to other relatable targets, this assay endpoint is annotated to the embryonic mortality intended target family, where the subfamily is embryonic mortality.
Zebrafish husbandry: Tropical 5D wild-type adult zebrafish were housed in at an approximate density of 1000 per 100 gallon tank at the Sinnhuber Aquatic Research Laboratory, Oregon State University, Corvallis, OR. Each tank was kept at standard laboratory conditions of 28C on a 14-h light/10-h dark photoperiod in fish water consisting of reverse osmosis water supplemented with a commercially available salt (Instant Ocean). Spawning funnels were placed into the tanks the night prior, and embryos were collected and staged. To increase bioavailability, the chorion was enzymatically removed using pronase (63.6mg/ml, >/= 3.5U/mg, Sigma-Aldrich: P5147) at 4 hours post fertilization (hpf) using a custom automated dechorionator.Chemical exposures: Six hpf dechorionated embryos were placed 1 embryo per well in a 96-well plate prefilled with 90 ul of EM using automated embryo placement systems (AEPS). Ten microliters of each row of dilution plate 2 was added to 2 exposure plates. The final DMSO concentration used was 0.64% (vol/vol). Thirty-two embryos were also exposed to 5uM trimethyltin chloride (positive control). Plates were sealed to prevent evaporation and foil covered to reduce light exposure and kept in a 28C incubator. Embryos were statically exposed until 120 hpf. At 24 hpf, embryos were assessed for photomotor response using a custom photomotor response analysis tool (PRAT) and for developmental toxicity endpoints (MO24: mortality at 24 hpf, DP: developmental progression, SM: spontaneous movement, and NC: notochord distortion). At 120 hpf, locomotor activity was measured using Viewpoint Zebralab and assessed for 18 endpoints. Zebrafish acquisition and analysis program (ZAAP), a custom program designed to inventory, acquire, and manage zebrafish data, was used to collect developmental endpoints as either present or absent (i.e., binary responses were recorded). If mortality occurred for an embryo (at either 24 or 120 hpf), the non-mortality endpoints were not measured.

SMILES	outcome	AC50
CCc1ccc(O)c(C(C)(C)C)c1	inactive	–
CCCOc1ccc(S(=O)(=O)N2CCN(CC)CC2)cc1-c1nc2c(CC)n(Cc3ccccn3)nc2c(=O)[nH]1	inactive	–
CC(C)C(=O)Nc1ccc([N+](=O)[O-])c(C(F)(F)F)c1	inactive	–
CC(C)c1nnc2ccc(-c3ocnc3-c3cc(F)ccc3F)cn12	inactive	–
O=C(NO)C1(NS(=O)(=O)c2ccc(Oc3ccc(F)cc3)cc2)CCOCC1	inactive	–
Nc1ccn([C@@H]2O[C@H](CO)[C@@H](O)[C@@H]2O)c(=O)n1	inactive	–
CCCCCCOC(=O)CC(CC(=O)OCCCCCC)(OC(=O)CCC)C(=O)OCCCCCC	inactive	–
CNC(C)=O	inactive	–
Cn1cc[nH]c1=S	inactive	–
COCc1nnc(-c2ccc[n+]([O-])c2)n1-c1c(Cl)c(Cl)cc2[nH]c(=O)c(=O)[nH]c12	inactive	–
Cc1ncc([C@@H](CCCCCCc2ccc3c(n2)NCCC3)CC(=O)O)cn1	inactive	–
C=CN1CCCC1=O	inactive	–
O=C1CN(N=Cc2ccc([N+](=O)[O-])o2)C(=O)N1	inactive	–
O=C(O)c1cccc(C[C@@H]2COc3ccc(OCc4nc5cc(F)ccc5s4)cc3[C@@H]2O)c1	–	26 µM (active)
CCOc1ccc2[nH]cc(C(=O)NCc3ccccc3)c(=O)c2n1	inactive	–
C=CCc1cc(S(=O)(=O)c2ccc(O)c(CC=C)c2)ccc1O	inactive	–
CCCCCOC(C)=O	inactive	–
CCCCCCCC1CCC(=O)O1 (stereo not given)	inactive	–
C[C@@H](Oc1ccc(CNC(=O)c2cccnc2Oc2ccc3c(c2)OCO3)c(F)c1)C(=O)O	inactive	–
CC(C)CCCCCCOC(=O)C1CCCCC1C(=O)OCCCCCCC(C)C (stereo not given)	inactive	–

SMILES	outcome	AC50
CCCCCCCC/C=C\CCCCCCCC(=O)OC[C@@H](O)[C@H]1OC[C@H](O)[C@H]1O	inactive	–
OC[C@H]1O[C@@](CO)(O[C@H]2O[C@H](CO)[C@@H](O)[C@H](O)[C@H]2O)[C@@H](O)[C@@H]1O	inactive	–
COS(C)(=O)=O	inactive	–
c1ccc2c(c1)-c1cccc3c1c-2cc1ccccc13	inactive	–
CCCCOC(=O)c1ccccc1	inactive	–
OC(CCl)CCl	inactive	–
CC(=O)c1ccccc1	inactive	–
CCCCN1C(=O)[C@@H]([C@H](O)C2CCCCC2)NC(=O)C12CCN(Cc1ccc(Oc3ccc(C(=O)O)cc3)cc1)CC2	inactive	–
CCn1nc(C)c2c1C(=O)NCC(c1ccc(O)cc1)=N2	inactive	–
CCOC(N)=O	inactive	–
CCCCC(CC)C(=O)OCCOCCOCCOC(=O)C(CC)CCCC (stereo not given)	inactive	–
C[C@]12C=CC(=O)C=C1CC[C@H]1[C@@H]3C[C@@H](O)[C@](O)(C(=O)CO)[C@@]3(C)C[C@H](O)[C@@]12F	inactive	–
CCCc1ccccc1	inactive	–
O=C(O)c1cccc(C(=O)O)c1	inactive	–
CCCCCCCCCC	inactive	–
O=S1(=O)CCCO1	inactive	–
O=c1[nH]cnc2c1ncn2[C@H]1CC[C@@H](CO)O1	inactive	–
NC(=O)NN=Cc1ccc([N+](=O)[O-])o1	inactive	–
NNC(=O)c1ccncc1	inactive	–
CCCCCCCCCCCCCCCCOS(=O)(=O)O	inactive	–
